Data: ChEMBL document CHEMBL1157539, “Thousands of chemical starting points for antimalarial lead identification” (Nature, 2010)

Test system: Plasmodium falciparum
Test: GSK_TCMDC: Inhibition of Plasmodium falciparum 3D7 in whole red blood cells, using parasite LDH activity as an index of growth. Test compounds present at 2uM
Assay type: functional

SMILES	Inhibition
Cc1cccc2nc(-c3ccc(-c4ccc(NC(=O)Nc5ccc(Cl)c(Cl)c5)cc4)cc3)[nH]c12	100%
Cc1cc(N(CCO)CCCN2CCCCC2)nc(Nc2ccc(Cl)cc2)n1.Cl	100%
Cc1cc(N2CC=CCC2)nc(NC(=N)Nc2ccc(Br)cc2)n1	98%
O=C(OCc1ccccc1)N1CCc2c([nH]c3ccccc23)C1CCC(F)(F)F (stereo not given)	94%
CCc1ccc(O)c(-c2cc(C(=O)Nc3ccc(OC)c(Cl)c3)[nH]n2)c1	93%
O=C(/C=C/c1ccc(Cl)c(Cl)c1)NCCCCCN1CCC(NC(=S)Nc2cccc(Cl)c2)CC1	99%
CCCC(C)Nc1nc(C)cc(NCCC(=O)Nc2ccccc2)n1.O=C(O)C(F)(F)F (stereo not given)	96%
Cc1cc(N[C@@H](Cc2ccccc2)C(=O)NCc2cccc(F)c2)nc(NCCc2ccc(F)cc2)n1.O=C(O)C(F)(F)F	99%
CCOc1ccccc1C1C(C(=O)C(C)(C)C)N2c3ccc(Br)cc3C=CC2C12C(=O)c1ccccc1C2=O (stereo not given)	95%
O=C(Nc1ccc(OC2CCN(Cc3ccc(F)cc3)CC2)cc1)c1cccs1.O=C(O)C(F)(F)F	84%
CN1CCC(C(=O)Nc2ccc(-c3cccc(-c4nc5cc(F)ccc5[nH]4)c3)cc2)CC1	100%
Br.CC1(C)NC(N)=NC(=N)N1OCCSc1ccc(Cl)c(Cl)c1	96%
C=C[C@H]1CN(CCCCCCC)CC[C@H]1C[C@@H](Cc1ccnc2ccc(OC)cc12)OC(=O)[C@](OC)(c1ccccc1)C(F)(F)F	96%
O=C(/C=C/c1ccc(Cl)cc1)NCCCCCN1CCCN(C(=O)Nc2ccc(F)c(Cl)c2)CC1	94%
CN(Cc1ccc(NC(=O)CCC2CCN(C(=O)/C=C/c3ccc(Cl)c(Cl)c3)CC2)cc1)C1CCOCC1	94%
Cc1ccccc1Cn1c(CN2CCC(C(=O)NC3CC3)CC2)cc2ccccc21	97%
COc1cccc(C2=CC(C)(C)Oc3cc(OCCN(C)C)ccc32)c1.Cl	97%
C=CCN(c1nc(NC)nc(NCc2c(OC)cccc2OC)n1)C1CCCC1	85%
CCc1c(CCNCCCCCCNCCc2ccccc2)ccc(OC)c1OC.Cl	100%
CN(C)CCOc1ccc(/C(=C(/CCCn2ccnc2)c2ccccc2)c2ccc(O)cc2)cc1	100%

SMILES	Inhibition
CN1CCN(CCCN(Cc2cccc(-c3cccc(CNCc4ccc5c(c4)OCO5)c3)c2)C(=O)CCC2CCCC2)CC1.O=C(O)C(F)(F)F	98%
Cc1ccc(NC(=O)c2nc(N3CCN(c4ccncc4)CC3)ccc2Cl)cc1F.O=C(O)C(F)(F)F	100%
O=C(NOCCCCOc1ccc(Cl)c(Cl)c1)c1ccccc1	98%
COc1cc(Nc2ncnc3cc(OC)c(OC)cc23)cc([N+](=O)[O-])c1.Cl	97%
Cc1cc2nc(N/C(N)=N/C(=O)NC3CCCCC3)nc(C)c2cc1C	94%
Cc1c(-c2cccc(C(C)(C)NCCCN3CCCCC3)c2)cnc(N)c1C.Cl	95%
O=C(O)C(F)(F)F.c1cc(CN2CCCCC2)cc(-c2ccc(-c3nc4ccccc4[nH]3)s2)c1	100%
Oc1cc(Nc2ccnc3cc(-c4cccc(CN5CCCCC5)c4)ccc23)c(F)cc1Cl	100%
CCCCCC(=O)NCC(NCCCNc1cc(=O)c2ccccc2[nH]1)c1cc(Br)cc(Br)c1 (stereo not given)	96%
COc1ccc(-n2ncc(C(=O)N3CCC4(C3)C(=O)N(c3ccccc3)c3ccccc34)c2C)cc1 (stereo not given)	88%
COc1cccc(CNC[C@@H](O)[C@H](Cc2ccccc2)NC(=O)c2cc(N3CCCC3=O)c3[nH]cc(C(C)C)c3c2)c1	96%
COc1cc([N+](=O)[O-])ccc1NC(=O)Nc1ccc(OC(F)(F)F)cc1	84%
COc1ccc(Oc2cnc(N)nc2N)c(C(C)C)c1	97%
COc1ccc2c(c1)[nH]c1c(/C=C/c3ccc([N+](=O)[O-])cc3)nccc12	100%
CC(C)N1CCN(C(CN2CCN(CCCOc3cccc4ccccc34)CC2)c2ccc(F)cc2)CC1.Cl (stereo not given)	100%
Cc1nc(N/C(N)=N/C(=O)NC2CCCCC2)nc2ccccc12	95%
O=C(/C=C/c1ccc(Cl)cc1)NCCCCCN1CCN(C(=O)Nc2ccc(Cl)c(C(F)(F)F)c2)CC1	94%
O=C(/C=C/c1ccc(-c2nc3ccc(Cl)cc3[nH]2)cc1)NC1CCN(Cc2ccccc2)CC1	100%
O=C(Nc1cccc(C(F)(F)F)c1)N1CCOC(CCN2CCC(c3ccccc3)CC2)(c2ccc(Cl)c(Cl)c2)C1 (stereo not given)	87%
c1ccc(Oc2ccc(Nc3ccnc4cc(-c5csc(CNCCN6CCOCC6)n5)ccc34)cc2)cc1	100%

Test system: Plasmodium falciparum
Test: GSK_TCMDC: Inhibition of Plasmodium falciparum Dd2 in whole red blood cells, using parasite LDH activity as an index of growth. Test compounds present at 2uM
Assay type: functional

SMILES	Inhibition
Cc1cccc2nc(-c3ccc(-c4ccc(NC(=O)Nc5ccc(Cl)c(Cl)c5)cc4)cc3)[nH]c12	100%
Cc1cc(N(CCO)CCCN2CCCCC2)nc(Nc2ccc(Cl)cc2)n1.Cl	18%
Cc1cc(N2CC=CCC2)nc(NC(=N)Nc2ccc(Br)cc2)n1	41%
O=C(OCc1ccccc1)N1CCc2c([nH]c3ccccc23)C1CCC(F)(F)F (stereo not given)	81%
CCc1ccc(O)c(-c2cc(C(=O)Nc3ccc(OC)c(Cl)c3)[nH]n2)c1	97%
O=C(/C=C/c1ccc(Cl)c(Cl)c1)NCCCCCN1CCC(NC(=S)Nc2cccc(Cl)c2)CC1	43%
CCCC(C)Nc1nc(C)cc(NCCC(=O)Nc2ccccc2)n1.O=C(O)C(F)(F)F (stereo not given)	11%
Cc1cc(N[C@@H](Cc2ccccc2)C(=O)NCc2cccc(F)c2)nc(NCCc2ccc(F)cc2)n1.O=C(O)C(F)(F)F	69%
CCOc1ccccc1C1C(C(=O)C(C)(C)C)N2c3ccc(Br)cc3C=CC2C12C(=O)c1ccccc1C2=O (stereo not given)	94%
O=C(Nc1ccc(OC2CCN(Cc3ccc(F)cc3)CC2)cc1)c1cccs1.O=C(O)C(F)(F)F	52%
CN1CCC(C(=O)Nc2ccc(-c3cccc(-c4nc5cc(F)ccc5[nH]4)c3)cc2)CC1	5%
Br.CC1(C)NC(N)=NC(=N)N1OCCSc1ccc(Cl)c(Cl)c1	95%
C=C[C@H]1CN(CCCCCCC)CC[C@H]1C[C@@H](Cc1ccnc2ccc(OC)cc12)OC(=O)[C@](OC)(c1ccccc1)C(F)(F)F	96%
O=C(/C=C/c1ccc(Cl)cc1)NCCCCCN1CCCN(C(=O)Nc2ccc(F)c(Cl)c2)CC1	6%
CN(Cc1ccc(NC(=O)CCC2CCN(C(=O)/C=C/c3ccc(Cl)c(Cl)c3)CC2)cc1)C1CCOCC1	2%
Cc1ccccc1Cn1c(CN2CCC(C(=O)NC3CC3)CC2)cc2ccccc21	96%
COc1cccc(C2=CC(C)(C)Oc3cc(OCCN(C)C)ccc32)c1.Cl	96%
C=CCN(c1nc(NC)nc(NCc2c(OC)cccc2OC)n1)C1CCCC1	70%
CCc1c(CCNCCCCCCNCCc2ccccc2)ccc(OC)c1OC.Cl	3%
CN(C)CCOc1ccc(/C(=C(/CCCn2ccnc2)c2ccccc2)c2ccc(O)cc2)cc1	99%

SMILES	Inhibition
CN1CCN(CCCN(Cc2cccc(-c3cccc(CNCc4ccc5c(c4)OCO5)c3)c2)C(=O)CCC2CCCC2)CC1.O=C(O)C(F)(F)F	80%
Cc1ccc(NC(=O)c2nc(N3CCN(c4ccncc4)CC3)ccc2Cl)cc1F.O=C(O)C(F)(F)F	57%
O=C(NOCCCCOc1ccc(Cl)c(Cl)c1)c1ccccc1	1%
COc1cc(Nc2ncnc3cc(OC)c(OC)cc23)cc([N+](=O)[O-])c1.Cl	6%
Cc1cc2nc(N/C(N)=N/C(=O)NC3CCCCC3)nc(C)c2cc1C	98%
Cc1c(-c2cccc(C(C)(C)NCCCN3CCCCC3)c2)cnc(N)c1C.Cl	2%
O=C(O)C(F)(F)F.c1cc(CN2CCCCC2)cc(-c2ccc(-c3nc4ccccc4[nH]3)s2)c1	100%
Oc1cc(Nc2ccnc3cc(-c4cccc(CN5CCCCC5)c4)ccc23)c(F)cc1Cl	100%
CCCCCC(=O)NCC(NCCCNc1cc(=O)c2ccccc2[nH]1)c1cc(Br)cc(Br)c1 (stereo not given)	66%
COc1ccc(-n2ncc(C(=O)N3CCC4(C3)C(=O)N(c3ccccc3)c3ccccc34)c2C)cc1 (stereo not given)	91%
COc1cccc(CNC[C@@H](O)[C@H](Cc2ccccc2)NC(=O)c2cc(N3CCCC3=O)c3[nH]cc(C(C)C)c3c2)c1	98%
COc1cc([N+](=O)[O-])ccc1NC(=O)Nc1ccc(OC(F)(F)F)cc1	72%
COc1ccc(Oc2cnc(N)nc2N)c(C(C)C)c1	0%
COc1ccc2c(c1)[nH]c1c(/C=C/c3ccc([N+](=O)[O-])cc3)nccc12	63%
CC(C)N1CCN(C(CN2CCN(CCCOc3cccc4ccccc34)CC2)c2ccc(F)cc2)CC1.Cl (stereo not given)	75%
Cc1nc(N/C(N)=N/C(=O)NC2CCCCC2)nc2ccccc12	99%
O=C(/C=C/c1ccc(Cl)cc1)NCCCCCN1CCN(C(=O)Nc2ccc(Cl)c(C(F)(F)F)c2)CC1	5%
O=C(/C=C/c1ccc(-c2nc3ccc(Cl)cc3[nH]2)cc1)NC1CCN(Cc2ccccc2)CC1	92%
O=C(Nc1cccc(C(F)(F)F)c1)N1CCOC(CCN2CCC(c3ccccc3)CC2)(c2ccc(Cl)c(Cl)c2)C1 (stereo not given)	69%
c1ccc(Oc2ccc(Nc3ccnc4cc(-c5csc(CNCCN6CCOCC6)n5)ccc34)cc2)cc1	99%
